# Laboratory results from PubChem BioAssay (Tox21).
# Inconclusive results are not listed. Entries that show only a call come without a potency. Unmarked numbers belong to inactive results. Active and inactive are the calls of the source. Calls follow the shape of the dose curve; as a rule, active = well fitted curve in the direction sought with a large enough effect in the repeat runs; inconclusive = weak or mixed curves; inactive = no such curve, though single readings can be large; an effect the other way counts as inactive or inconclusive.
# Key:
# [1] = biological target: Cytochrome P450 1A2 (Homo sapiens) (UniProt P05177); test: Cytochrome P450 Family 1 Subfamily A Member 2 (CYP1A2) small molecule antagonists: luciferase reporter qHTS assay (AID 1671199); as to activity change, negative = inhibition: series mostly up to about 120 µM
# How it was run: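 P450-Glo CYP1A2, 1536-well qHTS: enzyme/proluciferin substrate + cpd (DMSO), 10 min RT; NADPH regen, 1 h RT; detection reagent, 20 min; luminescence, RLU.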
# [2] = biological target: Voltage-gated inwardly rectifying potassium channel KCNH2 (Homo sapiens) (UniProt Q12809); test: Human Ether-a-go-go-Related Gene (hERG) channel small molecule antagonists: fluorescence cell-based qHTS assay (AID 1671200); as to activity change, negative = inhibition: series mostly up to about 77 µM
# How it was run: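 Thallium flux as potassium surrogate: FluxOR II dye loaded 1 h at room temperature into hERG-expressing U2OS cells, then stimulus buffer added after 10 min. Kinetic 480 nm excitation/540 nm emission read, 2 min.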
# [3] = biological target: Cytochrome P450 3A4 (Homo sapiens) (UniProt P08684); test: Cytochrome P450 Family 3 Subfamily A Member 4 (CYP3A4) small molecule antagonists: luciferase reporter qHTS assay (AID 1671201); as to activity change, negative = inhibition: series mostly up to about 120 µM
# How it was run: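 Recombinant human CYP3A4 converts a proluciferin substrate to luciferin over 1 h at room temperature after NADPH regeneration solution is added (compound preincubated 10 min); detection reagent stops reaction, luminescence read 20 min later as relative units.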
# Also: nearly all actives have a fitted effect of over 50% in size.
# Potency is read from the fitted curve at half-maximal effect.
# Cytochrome P450 1A2 (Homo sapiens), sequence (P05177 whole entry, looked up): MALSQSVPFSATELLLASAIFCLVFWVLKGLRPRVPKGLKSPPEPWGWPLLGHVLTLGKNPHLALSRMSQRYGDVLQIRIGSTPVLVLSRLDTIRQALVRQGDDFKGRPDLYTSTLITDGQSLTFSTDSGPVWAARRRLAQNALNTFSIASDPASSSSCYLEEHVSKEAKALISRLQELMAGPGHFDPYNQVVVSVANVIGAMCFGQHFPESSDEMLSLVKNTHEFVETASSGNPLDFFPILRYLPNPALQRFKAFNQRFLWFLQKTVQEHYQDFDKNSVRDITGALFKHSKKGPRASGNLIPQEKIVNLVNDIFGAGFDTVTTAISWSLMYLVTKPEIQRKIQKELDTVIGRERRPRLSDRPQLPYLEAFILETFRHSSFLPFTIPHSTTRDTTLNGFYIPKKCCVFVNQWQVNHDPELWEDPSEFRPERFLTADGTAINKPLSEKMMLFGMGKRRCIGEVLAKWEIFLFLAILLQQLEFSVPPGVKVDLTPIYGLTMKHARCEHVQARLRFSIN
# Cytochrome P450 3A4 (Homo sapiens), sequence (P08684 whole entry, looked up): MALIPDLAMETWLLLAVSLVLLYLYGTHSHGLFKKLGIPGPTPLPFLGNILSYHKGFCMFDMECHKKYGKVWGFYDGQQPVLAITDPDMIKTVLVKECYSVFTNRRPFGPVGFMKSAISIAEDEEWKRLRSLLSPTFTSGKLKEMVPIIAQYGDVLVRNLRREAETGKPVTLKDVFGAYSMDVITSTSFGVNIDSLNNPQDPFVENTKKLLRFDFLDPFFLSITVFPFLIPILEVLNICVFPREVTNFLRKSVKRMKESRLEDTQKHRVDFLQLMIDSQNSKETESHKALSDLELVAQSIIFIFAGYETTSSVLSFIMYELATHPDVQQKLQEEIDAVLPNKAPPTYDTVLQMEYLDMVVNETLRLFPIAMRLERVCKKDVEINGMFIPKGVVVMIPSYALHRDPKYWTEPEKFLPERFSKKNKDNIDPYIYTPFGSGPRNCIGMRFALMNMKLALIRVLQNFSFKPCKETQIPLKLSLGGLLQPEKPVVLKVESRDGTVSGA
# Voltage-gated inwardly rectifying potassium channel KCNH2 (Homo sapiens), sequence (Q12809 whole entry, looked up): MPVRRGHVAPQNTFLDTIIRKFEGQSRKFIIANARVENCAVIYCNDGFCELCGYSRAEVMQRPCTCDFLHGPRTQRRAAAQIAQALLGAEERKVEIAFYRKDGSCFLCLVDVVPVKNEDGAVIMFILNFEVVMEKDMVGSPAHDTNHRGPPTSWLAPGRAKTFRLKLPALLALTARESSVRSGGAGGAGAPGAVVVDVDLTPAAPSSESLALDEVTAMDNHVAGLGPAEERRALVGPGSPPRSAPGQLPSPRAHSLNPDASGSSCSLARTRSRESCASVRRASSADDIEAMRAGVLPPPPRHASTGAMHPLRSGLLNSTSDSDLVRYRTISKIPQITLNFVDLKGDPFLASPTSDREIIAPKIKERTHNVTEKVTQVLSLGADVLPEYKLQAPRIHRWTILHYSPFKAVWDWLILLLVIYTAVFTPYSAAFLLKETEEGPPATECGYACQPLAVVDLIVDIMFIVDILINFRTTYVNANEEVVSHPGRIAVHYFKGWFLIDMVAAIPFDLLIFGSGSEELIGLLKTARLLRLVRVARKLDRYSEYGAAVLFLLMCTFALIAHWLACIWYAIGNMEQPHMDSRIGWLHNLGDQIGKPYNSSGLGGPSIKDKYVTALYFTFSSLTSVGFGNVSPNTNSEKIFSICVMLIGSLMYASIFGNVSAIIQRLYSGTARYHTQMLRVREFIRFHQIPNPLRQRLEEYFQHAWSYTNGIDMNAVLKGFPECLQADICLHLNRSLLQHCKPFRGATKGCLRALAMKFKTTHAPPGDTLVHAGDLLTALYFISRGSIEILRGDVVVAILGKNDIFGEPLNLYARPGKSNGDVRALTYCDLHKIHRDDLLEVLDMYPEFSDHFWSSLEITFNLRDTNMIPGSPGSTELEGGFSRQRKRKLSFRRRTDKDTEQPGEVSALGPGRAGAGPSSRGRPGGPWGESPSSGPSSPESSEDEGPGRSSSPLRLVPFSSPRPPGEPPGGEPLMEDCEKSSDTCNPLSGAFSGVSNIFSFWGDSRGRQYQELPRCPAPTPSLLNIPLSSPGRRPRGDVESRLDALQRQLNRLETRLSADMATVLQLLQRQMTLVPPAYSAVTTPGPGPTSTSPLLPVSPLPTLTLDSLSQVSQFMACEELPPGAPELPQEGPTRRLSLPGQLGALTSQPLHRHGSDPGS
compound,measurement,setting,value
O=C(Nc1ccc(Cl)c(Cl)c1)c1cc(Cl)cc(Cl)c1O,Potency,[1],20 µM (active)
same,Potency,[2],inactive
same,Potency,[3],17.8 µM (active)
Cc1cccc(C)c1NC(=O)CN1CCN(CCCC(c2ccc(F)cc2)c2ccc(F)cc2)CC1,Potency,[1],inactive
same,Potency,[3],inactive
NC1(c2ccc(-c3nc4ccn5c(=O)[nH]nc5c4cc3-c3ccccc3)cc2)CCC1,Potency,[1],inactive
same,Potency,[3],inactive
COc1cc(C(C)C)c2c(c1)S(=O)(=O)N(COc1cc(=O)n3cccc(OCCN4CCCCC4)c3n1)C2=O,"activity change, negative = inhibition",[1],-18.4% [at 23.6 µM]
same,Potency,[3],0.301 µM (active)
O=Cc1ccc(F)cc1,Potency,[1],inactive
same,Potency,[2],inactive
same,Potency,[3],inactive
O=CC1CC1,Potency,[1],inactive
same,Potency,[2],inactive
same,Potency,[3],inactive
CC1(C)C(=O)N(CO)C(=O)N1CO,Potency,[2],inactive
CC(C)OC(=O)c1cc(C(=O)OC(C)C)cc([N+](=O)[O-])c1,Potency,[1],2.33 µM (active)
same,Potency,[3],inactive
O=C1OC(OC(=O)c2cccnc2Nc2cccc(C(F)(F)F)c2)c2ccccc21 (stereo not drawn),Potency,[1],9.77 µM (active)
same,Potency,[3],inactive
CCN=C1C=CC(=C(c2ccc(N(CC)CC)cc2)c2ccc(N(CC)CC)cc2)c2ccccc21,Potency,[1],25 µM (active)
same,Potency,[2],0.345 µM (active)
same,Potency,[3],8.88 µM (active)
c1ccc(Sc2ccccc2)cc1,Potency,[1],31.7 µM (active)
same,Potency,[3],inactive
NC(=O)c1nc(-c2cccc(-c3cc(F)ccc3OCC(F)(F)C(F)(F)F)c2)n[nH]1,Potency,[2],43.6 µM (active)
S=C(SSSSSSC(=S)N1CCCCC1)N1CCCCC1,"activity change, negative = inhibition",[2],-18.7% [at 15.8 µM]
CC(=O)Nc1ccc(O)cc1,Potency,[2],inactive
